Source: PubChem BioAssay AID463190 (Sanford-Burnham Center for Chemical Genomics, 2010)
About 7,300 (2.2%) of roughly 330,000 compounds were called active.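 How the source made its calls: active means inhibition of at least 40%; inactive means the rest.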 What follows is part of a selection rich in actives, with near analogues and random picks from the rest.

Experiment: growth inhibition of tim10-1 ts yeast – luminescence, uHTS, primary screen (AID 463190);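 further: mutant grown at 25 °C; 0% = DMSO wells with yeast and 100% = wells holding no yeast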
Details: S. cerevisiae tim10-1 ts strain growth, BacTiter-Glo, 24 h; at 20 µM; active compounds read high
For `CN(CC(=O)Nc1cccc(F)c1)C(=O)C1CSC2(C)CCC(=O)N12` (stereo not given), the inhibition was 2.74% (inactive). For `Cc1cccc(-c2c(NC(=O)c3ccco3)oc3ccc(Cl)cc3c2=O)c1`, the inhibition was 7.38% (inactive). In the case of `Cc1cc(C)cc(OCC(=O)NCc2cc(C)nc3ccccc23)c1`, the inhibition is reported as 20.5% (inactive). For `CC(Sc1nn(-c2ccc(Cl)cc2)c(=S)s1)C(=O)NCC1CCCO1` (stereo not given), the inhibition was 25.6% (inactive). With `O=C1OC(/C=C/c2ccccc2)=NC/1=C/c1ccco1` the inhibition was 45.5% (active). With `COc1ccc(CN2CCN(Cc3ccc(OC)c(OC)c3OC)CC2)cc1` the inhibition was -1.36% (inactive). With `CCC(C)(C)n1nnnc1CN1CCN(c2nc3ccc(C)cc3cc2C#N)CC1` the inhibition was 40.7% (active). With `COC(=O)Cc1ccc(NC(=S)NCc2ccc(Cl)cc2)cc1` the inhibition was 20.1% (inactive). In the case of `CC(C)NS(=O)(=O)c1ccc(OCC(=O)NC2CCCCCC2)cc1`, the inhibition is reported as 4.48% (inactive). In the case of `Cc1c(NC(=O)Nc2ccccc2Cl)sc(=S)n1C`, the inhibition is reported as 12% (inactive). In the case of `COc1ccc(-n2c(SCC(=O)OC(C)C)nnc2-c2ccccn2)cc1`, the inhibition is reported as 34.2% (inactive). For `CCc1ccc(CN(C)C(C)C(=O)Nc2ccc(S(=O)(=O)N3CCCC3)cc2)cc1` (stereo not given), the inhibition was 24.9% (inactive). With `Cc1cccc(C(=O)N2CCc3c([nH]c4ccccc34)C2CC(C)C)n1` (stereo not given) the inhibition was 10.6% (inactive). For `Oc1ccccc1CN1CCN(C(c2ccccc2)c2ccccc2)CC1`, the inhibition was 24.4% (inactive). With `Cc1ccc(N=Cc2c(O)n(-c3nccs3)c(=O)c3ccccc23)c(C)c1` the inhibition was 9.76% (inactive). In the case of `O=C(Nc1cc(-c2nn(CC(=O)N3CCCCC3)c(=O)c3ccccc23)ccc1N1CCOCC1)c1ccc(Cl)cc1`, the inhibition is reported as 5.87% (inactive). With `CCCc1[nH]nc2c1C(c1ccc(Br)s1)C(C#N)=C(N)O2` (stereo not given) the inhibition was 83% (active). For `CC(C)CCNC(=O)c1ccc2c(Cl)c3c(nc2c1)CCC3`, the inhibition was 41% (active). For `Cc1ccccc1OCC(=O)NNC(=O)c1ccc(-n2cncn2)c([N+](=O)[O-])c1`, the inhibition was -11% (inactive). With `O=C(CN(C(=O)c1csnn1)c1cccc(Cl)c1)NC1CCCC1` the inhibition was 17.6% (inactive). In the case of `COC(=O)N(NC(=O)C(O)(C(C)C)C(C)C)c1ccccc1`, the inhibition is reported as -7.63% (inactive). In the case of `COc1ccc(C(C#N)(CC(=O)O)c2cnccn2)cc1OC` (stereo not given), the inhibition is reported as -2.88% (inactive). With `Nn1c(SCC(=O)NC2CCCC2)nnc1-c1ccccc1F` the inhibition was -11.7% (inactive). For `COCCN(Cc1ccccc1)C(=O)Cc1ccc(S(=O)(=O)N2CCOCC2)s1`, the inhibition was 18.8% (inactive). In the case of `CN1C(=O)[C@H]2[C@@H](/C=C/c3ccccc3)N3C(=O)CN(Cc4ccc(-c5ccccc5)cc4)C(=O)[C@@]3(C)[C@H]2C1=O`, the inhibition is reported as 1.58% (inactive). For `Cc1cccc(NC(=O)c2ccc([N+](=O)[O-])o2)c1`, the inhibition was 58% (active). With `CCc1cccc(C)c1NC(=O)COC(=O)CC1CCCC1` the inhibition was 2.51% (inactive). With `COc1cccc(-c2cc3nc4c(c(N5CCC6(CC5)OCCO6)n3n2)CCCC4)c1` the inhibition was 41.5% (active). In the case of `CCOc1ccc(-n2c(SC(C)C(=O)OC)nc3c(c2=O)SCC3)cc1` (stereo not given), the inhibition is reported as 10.7% (inactive). For `C=CCn1c(SCc2c(C)noc2C)nc2sc3c(c2c1=O)CCC(C)C3` (stereo not given), the inhibition was -4.33% (inactive). With `C=CCOc1ccc(/C=N/n2cncn2)cc1OC` the inhibition was 6.25% (inactive). In the case of `CCOC(=O)N1CCC(N2Cc3cccc(C(=O)Nc4ccc(S(=O)(=O)N(CC)CC)cc4)c3C2=O)CC1`, the inhibition is reported as 17.7% (inactive). For `CCOc1cccc(-c2nnc(SCC(=O)NC3CC3)n2C)c1`, the inhibition was 6.04% (inactive). With `CCN1CCN(C(c2cccnc2)c2cc(Cl)c3cccnc3c2O)CC1` (stereo not given) the inhibition was 50.7% (active). For `Cc1c2cnn(CC(=O)NCCCN3CC(C)CC(C)C3)c(=O)c2c(C)n1Cc1ccc(Cl)cc1` (stereo not given), the inhibition was -4.29% (inactive). In the case of `CN(C)CCCN(C(=O)c1ccc(S(=O)(=O)N2CCCc3ccccc32)cc1)c1nc2ccc(F)cc2s1`, the inhibition is reported as 52.8% (active). With `Cc1cc(C)cc(C(=O)NC(=S)Nc2ccc3[nH]c(=O)[nH]c3c2)c1` the inhibition was 12.4% (inactive). For `CCN1/C(=C\c2ccc3ccccc3[n+]2CC)Sc2cc(C)ccc21`, the inhibition was 65.2% (active). For `O=C(N/N=C\c1cccc(Br)c1)c1ccccc1-n1cccc1`, the inhibition was 57.6% (active). For `O=[N+]([O-])c1ccccc1S(=O)(=O)Nc1cccc2cccnc12`, the inhibition was 34.8% (inactive). In the case of `COc1ccc(C(=O)NCC(=O)N/N=C/c2ccc([N+](=O)[O-])s2)cc1OC`, the inhibition is reported as 16.7% (inactive). For `COc1ccc(C2Nc3ccccc3C(=O)N2c2ccc(Cl)cc2)cc1Cn1cc([N+](=O)[O-])cn1` (stereo not given), the inhibition was 28% (inactive). For `CC(C)(C)c1cc(C(=O)N/N=C/c2ccc([N+](=O)[O-])s2)n[nH]1`, the inhibition was 32% (inactive). For `C=CCNC(=O)COC(=O)c1ccccc1C(=O)N(C)C1CCCCC1`, the inhibition was 16.1% (inactive). For `Cc1cc(C)n(C(=O)CCNC(=O)c2ccccc2Cl)n1`, the inhibition was -10.3% (inactive). In the case of `C/C(=N\NC(=O)c1cc2c(s1)CCC(C)C2)c1cccnc1` (stereo not given), the inhibition is reported as 39.6% (inactive). With `CS(=O)(=O)c1sc2nc(-c3ccccc3)cc(-c3ccccc3)c2c1N` the inhibition was 49.2% (active). With `O=c1cnnc(Nc2ccccc2F)[nH]1` the inhibition was -10.8% (inactive). For `Cn1c(-c2ccco2)nc2cc3ccccc3cc21`, the inhibition was 33.2% (inactive). For `COc1ccc(CN2CC(C(=O)NCCc3ccc(Cl)cc3)CC2=O)cc1` (stereo not given), the inhibition was -2.13% (inactive). With `Cc1ccc(C(C)C)cc1OCC(=O)Nc1ccccc1N1CCCC1` the inhibition was -15.9% (inactive). For `Cc1ccsc1C(=O)NCCc1ccco1`, the inhibition was -19% (inactive). For `CC(C)(C)C(=O)/C(C#N)=C/c1ccc(O)cc1`, the inhibition was 8.78% (inactive). For `CCOCCn1c(-c2ccccc2)nc2ccccc21`, the inhibition was -13.4% (inactive). With `Cn1c(CN2CCOCC2)nc2cc(NC(=O)c3ccc(Cl)cc3)ccc21` the inhibition was 15.9% (inactive). In the case of `N#Cc1ccc(CSc2nnc3ccccn23)cc1`, the inhibition is reported as 21.5% (inactive). In the case of `COc1ccc(C)cc1S(=O)(=O)NCCc1ccccc1`, the inhibition is reported as 22.2% (inactive). For `CC(C)C(=O)Nc1ccc2c3c(cccc13)CC2`, the inhibition was -15.9% (inactive). For `CCc1ccc(C(CNc2nc(C(F)(F)F)nc3ccccc23)N(C)C)cc1` (stereo not given), the inhibition was 29.3% (inactive). With `CN(C)C(=O)c1ccc2c(c1)C1C3CCC(C3)C1C(c1ccccc1)N2` (stereo not given) the inhibition was 46% (active). In the case of `O=C(NC1Cc2ccccc2C1)c1cc(COc2cccc(C(F)(F)F)c2)on1`, the inhibition is reported as 18.4% (inactive). With `CCOc1ccc(NC(=O)COc2ccc(C(=O)N3CCC(C(N)=O)CC3)cc2OC)cc1` the inhibition was 3.08% (inactive). In the case of `Cc1cc(NC(=O)CCS(=O)(=O)c2ccc(F)cc2)no1`, the inhibition is reported as -5.29% (inactive). With `O=C(OCC(=O)N1CCc2ccccc21)C1CCCN1S(=O)(=O)c1ccc(Cl)cc1` (stereo not given) the inhibition was -10.6% (inactive). With `COCC(=O)Nc1c(I)c(C(=O)NCC(O)CO)c(I)c(C(=O)N(C)CC(O)CO)c1I` (stereo not given) the inhibition was 6% (inactive). With `Cc1cc(Nc2ccc(Br)cc2)nc2ccccc12` the inhibition was 29.6% (inactive). With `CCCCCCCCn1c2c(c(=N)c3c1CCC3)CCCC2` the inhibition was 49.1% (active). With `COc1ccc(/C=N/Nc2ncnc3sc4c(c23)CCCC4)cc1O` the inhibition was 40.7% (active). In the case of `Cc1c(C)n2c(SCC(=O)N3CCCC3)nnc2[nH]c1=O`, the inhibition is reported as 0.597% (inactive). With `O=C(c1cc(=O)c2ccccc2o1)N1CCN(c2ccccc2)CC1` the inhibition was 5.8% (inactive). With `O=C1C=C(c2cc(C(F)(F)F)cc(C(F)(F)F)c2)C[C@@H](c2ccc3c(c2)OCO3)C1` the inhibition was -2.52% (inactive). With `COc1ccc(N(C)C(=O)C2CCN(S(=O)(=O)c3cccc4nsnc34)CC2)cc1` the inhibition was 6.33% (inactive). For `CCOCCCNC(=O)c1ccc(CS(=O)(=O)c2cccc(C(F)(F)F)c2)o1`, the inhibition was 6.36% (inactive). For `CC(C)(C)c1ccc(C(=O)NNC(=O)Cc2ccccc2)cc1`, the inhibition was -12.1% (inactive). In the case of `Cc1cc(-c2ccc(S(=O)(=O)N3CCN(c4cccc(C(F)(F)F)c4)CC3)s2)on1`, the inhibition is reported as -2.35% (inactive). For `Cc1ccc(Oc2nc(-c3ccccn3)nc3ccccc23)cc1`, the inhibition was 44.9% (active). In the case of `COc1ccc(-c2nnc(SCC(=O)c3ccco3)n2-c2ccccc2)cc1`, the inhibition is reported as 23.4% (inactive). In the case of `O=C1c2ccccc2C(=O)c2c1cccc2N1CCN(Cc2ccccc2)CC1`, the inhibition is reported as 49.4% (active). With `CCOc1ccc(NC(=O)N(CCC(C)C)C(C)c2ccco2)cc1` (stereo not given) the inhibition was 15.1% (inactive). In the case of `COc1ccc(C(=O)N2CCC(C(=O)Nc3cccc(C)c3)CC2)cc1OC`, the inhibition is reported as -7.58% (inactive). For `CC(C)Oc1ccc(C(CC(=O)N2CCOCC2)C(C)C)cc1` (stereo not given), the inhibition was 1.61% (inactive). With `Cc1cc(C)cc(NC(=S)NCc2ccc(F)cc2)c1` the inhibition was 23.8% (inactive). With `CCOC(=O)C1CCN(CCC(=O)Nc2cccc(C)c2)CC1` the inhibition was 11.5% (inactive). With `Cc1cccc(N(C)C(=O)CN2C(=O)COc3ccc(S(=O)(=O)N4CCCCCC4)cc32)c1` the inhibition was 25.2% (inactive). For `Cc1ccc2c(N)c(C(=O)c3ccccc3)sc2n1`, the inhibition was 41.9% (active). In the case of `Cc1cc(C)n(S(=O)(=O)c2cccc([N+](=O)[O-])c2)n1`, the inhibition is reported as 12.8% (inactive). With `O=C(NCCN1C(=O)S/C(=C\c2cccnc2)C1=O)c1ccc(S(=O)(=O)N2CCCC2)cc1` the inhibition was 18.6% (inactive). With `COc1ccc2oc(-c3cccc(NC(=O)CSc4ccc(Cl)cc4)c3)nc2c1` the inhibition was 21.6% (inactive). For `Cn1c2ccccc2c2c(C(=O)N3CCN(c4ccc(F)cc4)CC3)cn(C3CCCC3)c(=O)c21`, the inhibition was 36.7% (inactive). In the case of `N/C(=N\OC(=O)CCc1ccccc1)c1ccc(Cl)cc1`, the inhibition is reported as 65.2% (active). In the case of `O=C(Nc1ccccc1)c1ccc2c(c1)OCCCO2`, the inhibition is reported as 5.55% (inactive). In the case of `COc1ccc(C2C(C(=O)Nc3ccccc3OC)=C(C)Nc3nnnn32)c(OC)c1` (stereo not given), the inhibition is reported as 0.795% (inactive). With `COc1cccc2c1OCC1COc3c(c(=O)n(C)c(=O)n3C)C21` (stereo not given) the inhibition was -6.86% (inactive). For `CC(C)(CNC(=O)c1cc(=O)[nH]c2ccccc12)N1CCOCC1`, the inhibition was -7.73% (inactive). In the case of `Cc1cc(C)n(Cc2cnc(N3CCOCC3)s2)n1`, the inhibition is reported as 10.6% (inactive).
